Screening results as filed in PubChem BioAssay.
Mito fusion yeast = blocks mitochondrial division or promotes mitochondrial fusion; S. cerevisiae fusion-defective mutant growth rescue, CellTiterGlo 48 h; Potency, µM (top dose mostly 46.1 µM), hits mostly activators; actives 0.23% (n = 320,000); note: nearly all actives have a fitted effect of over 45% in size
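Read-out: ATP-based luminescence (CellTiterGlo, 10 min ambient) reporting growth of fusion-defective ts yeast after 48 hours at 37C on glycerol/ethanol YPEG medium in the presence of compound.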
A-T KAP1 phos = candidate therapy for ataxia-telangiectasia; Potency, µM (titrated, usually from 57.5 µM), actives largely listed as activators; AID 485349; F2112 A-T fibroblasts, KAP-1 phosphorylation AlphaLISA; neocarzinostatin DNA damage 30 min before lysis; actives 0.19% (n = 320,000); note: nearly all actives have a fitted effect of over 45% in size
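ATM-like activity read as KAP-1 phosphorylation via AlphaLISA donor/acceptor antibody pairs after lysis and 6 hr at 25C. Cells were ATM-null patient fibroblasts (F2112, hTERT), dosed 60 min, then exposed to the DSB inducer NCS for 30 min.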
a7 integrin act = integrin-mediated muscular dystrophy alleviation activation | alpha7betagal myoblasts, beta-gal FDG fluorescence, 48 h | Potency, µM (series often up to 38.3 µM), actives largely listed as activators | actives 0.064% (n = 350,000) | AID 624291; note: nearly all actives have a fitted effect of over 60% in size
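alpha7betagal+/- myoblasts (passage 13, 250/well) treated 48 h at 37C with compounds at 1:260 dilution of DMSO stock. Lysed, then beta-galactosidase activity read as FDG fluorescence (ex 480/em 540) after 30 min, with pre-read for autofluorescence.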
SW480 rerep = DNA re-replication induction in SW480 cells | AID 624297 | Potency, µM (highest dose often 46.1 µM), most hits filed as activators | SW480 DNA re-replication, Hoechst DNA content imaging, 48 h | actives 1.8% (n = 340,000); note: nearly all actives have a fitted effect of over 55% in size
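First, 250 cells per well were seeded. Next, compound or vehicle (23 nL) was pinned in, plates sat 48 hr at 37 C. Finally Hoechst was added for 40 min before fluorescence scanning.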
MCF10A rereplic = DNA re-replication induction in MCF 10a cells; MCF 10A DNA re-replication, Hoechst nuclear intensity, 48 h; Potency, µM (highest dose often 46.1 µM), actives largely listed as activators; actives 2.9% (n = 350,000); note: nearly all actives have a fitted effect of over 50% in size
A number is an active result; 0 = inactive; ? = inconclusive; - = no result shown; [ ] = dose if it differs, or a comment. Compounds with a hit are over-represented: about 4.2% of the library has one in this group of screens. Calls come from the whole dose curve; as a rule, active = well fitted activation curve with a large enough effect; inconclusive = small, poorly fitted or top-dose-only effect; inactive = no such curve, though single readings can be large or run the other way.

SMILES | Mito fusion yeast | A-T KAP1 phos | a7 integrin act | SW480 rerep | MCF10A rereplic
COc1cc2c(cc1OC)C(C)N(C(=O)c1c(-c3ccccc3)noc1C)CC2 (stereo not given) | 0 | 0 | 0 | ? | 12µM
O=C(CCCCCCC(=O)Nc1ccccc1)NO | - | - | - | 3.7µM | 15µM
Cc1cccn2c(=O)c3cc(C(=O)NC4CCCC4)c(=N)n(C4CCCC4)c3nc12 | 0 | 0 | 0 | 7.1µM | 3.5µM
CCOC(=O)Cc1nc2ccccc2[nH]1 | 0 | 0 | 0 | 2µM | 5µM
COc1cc2c(cc1OC)C1O[C@](c3ccsc3)(C2)Oc2cc(C)n(Cc3ccccc3)c(=O)c21 | 0[9.22 µM] | 0[11.5 µM] | - | - | -
COC(=O)Nc1nc2ccc(SC(C)C)cc2[nH]1 | 0 | 0 | - | 0.82µM | 1.6µM
COc1cccc(/C=N/NC(=O)CN2CC(c3ccccc3)CC2=O)c1O (stereo not given) | 0 | 0 | 0 | 7.3µM | ?
CN(C)c1ccc(-c2nc3cnccn3c2Nc2ccc3c(c2)OCCO3)cc1 | 0 | 0 | 0 | 0 | 18.4µM
c1ccc(-n2cnc3cc(NCc4ccncc4)ccc32)cc1 | 0 | - | 0 | ? | ?
C/C(=N/NC(=O)c1ccc(Br)o1)C(C)C | 0 | 0 | 0 | 0.517µM | 0
O=[N+]([O-])c1ccc(NC(=S)NCc2ccc(F)cc2)cc1 | 0 | 0 | 0 | ? | 16µM
O=[N+]([O-])c1cc(S(=O)(=O)N2CCCCCC2)ccc1Cl | 0 | 0 | 0 | 0 | 16µM
Cc1nc2cnccc2n1C | 0 | 0 | 0 | 0 | 0
O=C(c1ccccc1)c1cc([N+](=O)[O-])ccc1N1CCCC1 | ? | 0 | 0 | 0 | ?
COc1c(C)cc(C(=O)C2CCCN(C(=O)c3ccc4cc[nH]c4c3)C2)cc1C (stereo not given) | 0 | 0 | 0 | 0 | 0
CC1CCCC(C)N1C(=O)CSc1nnc(C2CCCCC2)o1 (stereo not given) | 6.3µM | 32µM | 0 | 0 | ?
CC(=O)Nc1sc(C)c(C)c1C(=O)OCC(=O)Nc1ccccc1 | 0 | 0 | 0 | 0 | ?
Cc1ccc(C(=O)Nc2nc(-c3cc(Cl)sc3Cl)cs2)cc1 | 0 | 0 | 0 | 0 | 26µM
CCSC1(SCC)N=C(N)C2(C#N)C(c3ccc(OC)c(OC)c3OC)C12C#N (stereo not given) | 0 | 0 | 0 | ? | 9.2µM
CCc1nc(SCC(=O)Nc2ccccc2OC)c2c(C)c(C)sc2n1 | 0 | 0 | 0 | 0 | 20.6µM
CCC(C)n1ncn(-c2ccc(N3CCN(c4ccc(OC)cc4)CC3)cc2)c1=O (stereo not given) | 0 | 0 | 0 | 0 | 0
CCCCCCc1cc2cc(C(N)=O)c(=N)oc2cc1O | 0 | - | - | - | -
O=C(O)CCCn1cc(NC(=O)COc2ccc([N+](=O)[O-])cc2)cn1 | 0 | 0 | 0 | 0 | 0
O=C(CCc1ccc(O)cc1)c1c(O)cc(O)cc1O | ? | 28µM | 0 | 0[9.22 µM] | 0
Cc1oc(-c2ccccc2F)nc1CS(=O)(=O)CC(=O)NC(C)CCc1ccccc1 (stereo not given) | 11µM | 0 | 0 | 0 | 0
SMILES | Mito fusion yeast | A-T KAP1 phos | a7 integrin act | SW480 rerep | MCF10A rereplic
Nc1nc(-c2cc3ccccc3o2)cs1 | 0 | 0 | 0 | 0 | ?
CC1CCCN(CC(=O)Nc2ccc(S(=O)(=O)NC3CCCCC3)cc2)C1 (stereo not given) | 0 | 0 | 0 | 0 | 16µM
Cc1nn(C(C)C)c(C)c1CN1CCN(Cc2ccsc2)C(CCO)C1 (stereo not given) | 0 | 0 | 0 | 0 | 0
O=c1[nH]c(O)c(C=Nc2ccc(Cl)cc2Cl)c(=O)[nH]1 | 0 | 0 | 0 | 0 | 0
C=CC(=O)Oc1ccc(N2Cc3ccccc3C2=O)cc1 | - | - | 0 | 12µM | ?
COc1ccc(CN2CCc3ccccc3C2)c(OC)c1 | 0 | 0 | 0 | 0 | 0
CC12CCC(C(=O)NCc3ccccc3)(OC1=O)C2(C)C (stereo not given) | 0 | 0 | 0 | 0 | 0
O=C1Cc2c(-c3ccccc3)cc(-c3cccc(Cl)c3)nc2-c2ccccc2N1 | - | - | 0 | 0 | ?
CCc1cc(=O)oc2cc(C)c(CN3CCCC(C)C3)c(O)c12 (stereo not given) | 0 | 0 | 0 | 0 | 23µM
COc1ccc(NC(=O)N(C)C[C@H]2Oc3ccc(NS(=O)(=O)c4ccccc4)cc3C(=O)N([C@H](C)CO)C[C@@H]2C)cc1 | - | - | 0 | 0 | 0
COc1ccc(-c2cccc(-c3cc(=O)oc4cc(OC)cc(OC)c34)c2)cc1 | - | 0 | 0 | 0.23µM | 0.21µM
COc1ccc(NC(=O)CSc2cc(C)nc3c(-c4ccccc4)cnn23)cc1 | 0 | 0 | 0 | ? | 9.2µM
COc1cc(CC2C(=O)OCC2C(=O)c2ccc3c(c2)OCO3)cc(OC)c1OC (stereo not given) | - | - | 0 | 0 | 0
COC(=O)Nc1nc2ccc(C(=O)c3ccccc3)cc2[nH]1 | - | - | - | 0.29µM | ?
Cn1c(CN2CCCC2)nc2cc(NC(=O)c3ccc(Cl)cc3)ccc21 | 0 | 0 | 0 | 0 | ?
CCN1C(=O)c2cccc3c(S(=O)(=O)Nc4nc(C)cs4)ccc1c23 | 0 | 0 | ? | 0 | 14.6µM
CCNC(=O)COC(=O)c1cc(C)n(-c2ccccc2)c1C | 0 | 0 | 0 | ? | 0
COc1cc(/C=C2\CC/C(=C\c3cc(OC)c(O)c(OC)c3)C2=O)cc(OC)c1O | 0 | 0 | 0 | ? | ?
CCCCC(CC)C(=O)Nc1ncc([N+](=O)[O-])s1 (stereo not given) | 0 | 0 | 0 | 0 | ?
COc1ccc(/C=C2\Sc3ccc(C(=O)NCCCN4CCCC4)cc3N(C)C2=O)cc1OC | 0 | 0 | 0 | 0 | 0
O=C(O)CC1(CC(=O)NCc2ccc(Cl)cc2)CCCCC1 | 0 | 0 | 0 | 0 | 21µM
